From PubChem BioAssay
Compounds with a hit are over-represented: about 0.74% of the library has one in this group of screens.
Akt phos inh: inhibitors of Akt phosphorylation; activity change, % for hits at 50 µM; 360,000 tested, 0.32% active; AID 651550; Neuro2A IGF-stimulated pAkt S473 HTRF, 20 min; stronger effect = lower value; in the data active = activity change below about -80%; inconclusive = mostly about -51% to -80%; also: % is scaled to controls: 0 for no effect and ±100 for the full control effect
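Single-point screen (50 µM final compound) in Neuro2A cells stimulated 20 min with 6 nM IGF at 37 deg C. After lysis, Ser473-phosphorylated Akt read by HTRF (ex 330 nm, em 615/665 nm) as the 665/615 ratio.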
PINK1 expr mod: modulators of PINK1 expression | 410,000 tested, 0.2% active | PINK1 immunofluorescence, high-content cytometry, 24 h | Potency, µM (titrated, usually from 76.6 µM), without a hit: at the highest dose activation (PINK1 increase), actives largely listed as activators; active = well fitted activation curve with a large enough effect; inconclusive = small, poorly fitted or top-dose-only effect; cell line not stated here; also: potency is read from the fitted curve at half-maximal effect; % of control where 0% means no effect; nearly all actives have a fitted effect of over 65% in size
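A stable cell line was treated with compounds at 5 concentrations for 24 hours, with CCCP as control. PINK1 levels and mitochondrial localization were measured by immunofluorescence with mitochondrial, cell and nuclear markers after fixation, read by laser-scanning cytometry.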
GRP78 ERSR act: ER stress response induction in glioma; U87-MG GRP78 promoter luciferase reporter, 16 h; Potency, µM, without a hit: at the highest dose activation, actives largely listed as activators; 420,000 tested, 0.02% active; AID 602332; also: potency is read from the fitted curve at half-maximal effect; series mostly up to about 76 µM; % of control where 0% means no effect; nearly all actives have a fitted effect of over 35% in size
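ERSR induction read as luciferase luminescence (Bright-Glo, 10 min at room temperature) in stably transfected human U87-MG glioma cells exposed to compounds for 16 h, using GRP78 as sensor.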
LDHA inh: blocks human lactate dehydrogenase A; P00338; purified LDHA, NADH/diaphorase-resazurin fluorescence; stronger effect = lower value; activity change, % (values are at about 110 or 230 µM); 480,000 tested, 0.15% active; in the data active = activity change below about -30%; inconclusive = mostly about -25% to -30%;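 also: plate controls were DMSO wells for no effect and wells without enzyme for full effect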
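Resorufin fluorescence (ex540/em590), read at 0 and 20 min after diaphorase/resazurin addition, reports the NADH left after a 5 min room-temperature reaction of 2 nM human LDH5 with 0.06 mM NADH and 0.2 mM pyruvate.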
Vif-APOBEC3G blk: blocks the Vif interaction with human APOBEC3G; Q9HC16; HeLa A3G-eYFP + Vif (tagged APOBEC3G with the HIV-1 protein that degrades it), YFP fluorescence, overnight; AID 602310; 410,000 tested, 0.076% active; Potency, µM (top dose mostly 46.1 µM), for the others: top-dose activity, negative = active, usual class: inhibitors; also: potency is read from the fitted curve at half-maximal effect; % is scaled to controls: 0 for no effect and ±100 for the full control effect; nearly all actives have a fitted effect of over 60% in size
Target sequence (Q9HC16 whole entry, looked up): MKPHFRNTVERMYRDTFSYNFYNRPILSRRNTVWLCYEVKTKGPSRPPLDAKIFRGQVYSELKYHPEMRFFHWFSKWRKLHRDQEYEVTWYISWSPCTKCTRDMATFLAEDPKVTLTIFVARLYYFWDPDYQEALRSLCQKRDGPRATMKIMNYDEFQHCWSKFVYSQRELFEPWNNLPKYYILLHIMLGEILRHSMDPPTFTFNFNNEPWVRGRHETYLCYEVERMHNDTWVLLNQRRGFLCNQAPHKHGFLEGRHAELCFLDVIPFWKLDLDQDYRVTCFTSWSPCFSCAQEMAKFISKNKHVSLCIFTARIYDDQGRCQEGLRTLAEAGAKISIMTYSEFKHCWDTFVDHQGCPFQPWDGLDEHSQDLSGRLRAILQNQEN
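Read-out is eYFP fluorescence (Ex 488/Em 500-530) from Vif-expressing HeLa A3G-eYFP cells; more signal means A3G escaped Vif-mediated degradation. Cells plated overnight, compound pinned in, incubated overnight at 37 deg C.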
Vif-A3F inh: Vif-A3F binding inhibition. HeLa A3F-eYFP + Vif (tagged APOBEC3F with the HIV-1 protein that degrades it), YFP fluorescence increase. Potency, µM (highest dose often 46.1 µM), without a hit: at the top dose activity, negative = active. 390,000 tested, 0.2% active. AID 602313; also: potency is read from the fitted curve at half-maximal effect; % of control where 0% means no effect; nearly all actives have a fitted effect of over 65% in size
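Fluorescence increase (Ex 488/Em 500-530) after overnight compound treatment at 37 deg C flags inhibition of Vif-driven A3F-eYFP loss in stable HeLa A3F-eYFP/Vif cells seeded overnight beforehand.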
Active calls of the source: *; ! = a repeat was not active; [ ] = remark or other dose. Unless noted, calls follow the shape of the dose curve; as a rule, active = well fitted curve in the direction sought with a large enough effect; inconclusive = small, poorly fitted or top-dose-only effect, or another doubt; inactive = no such curve, though single readings can be large; an effect the other way counts as inactive or inconclusive.

Results for CC(C)n1nc(C(=O)Nc2ccc(S(=O)(=O)N(C)C)cc2)c2ccccc2c1=O ?
LDHA inh: -7

What do the screens show for `CCn1c(Cc2ccccc2)nnc1SCC(=O)N1CCCCC1`?
Akt phos inh: -106%*; PINK1 expr mod: 1%; GRP78 ERSR act: -5%; LDHA inh: -2; Vif-APOBEC3G blk: -3%; Vif-A3F inh: 2%

How did COc1ccc(-c2cc(CCCC(=O)NCCc3ccccc3)no2)cc1 do in these assays?
Akt phos inh: inactive; PINK1 expr mod: 0%; GRP78 ERSR act: -11%; LDHA inh: -14; Vif-APOBEC3G blk: 0%; Vif-A3F inh: -5%

Results for Cc1nc(SCC(=O)Nc2ccccc2)c2oc3ccccc3c2n1 ?
Akt phos inh: -115%*; PINK1 expr mod: 12%; GRP78 ERSR act: -4%; LDHA inh: -3; Vif-APOBEC3G blk: 1%; Vif-A3F inh: -8%

How did CC(OC(=O)CN(C)S(=O)(=O)c1ccc(Cl)cc1)C(=O)Nc1cccc(Cl)c1 (stereo not drawn) do in these assays?
Akt phos inh: -98%*; PINK1 expr mod: -3%; GRP78 ERSR act: -1%; LDHA inh: 4; Vif-APOBEC3G blk: 1%; Vif-A3F inh: -7%

How did CCN(CC)c1nc2c(c(=O)n(C)c(=O)n2C)n1CC(=O)c1ccc(Br)cc1 do in these assays?
LDHA inh: 1

Results for CC(C)CNc1oc(-c2ccccc2F)nc1C#N ?
LDHA inh: -36*

What do the screens show for `COCCCNc1oc(-c2ccc(COc3cccc(C)c3)o2)nc1C#N`?
LDHA inh: 4

Results for COc1ccc(N2CCN(CC(=O)Nc3nc4c(s3)CC(C)CC4)CC2)cc1 (stereo not drawn) ?
Akt phos inh: -120%*; PINK1 expr mod: 20%; GRP78 ERSR act: -4%; LDHA inh: -2; Vif-APOBEC3G blk: 7%; Vif-A3F inh: -3%

How did CN1C(=O)/C(=C/c2ccccc2OCc2ccccc2)NC1=S do in these assays?
Akt phos inh: inactive; PINK1 expr mod: 2%; GRP78 ERSR act: -2%; LDHA inh: -7; Vif-APOBEC3G blk: -1%; Vif-A3F inh: 1%

How did C=CCn1c(N(C)Cc2ccccc2)nc2c1c(=O)[nH]c(=O)n2C do in these assays?
LDHA inh: -12

Results for CCOc1nc(C)ccc1-c1noc(C)n1 ?
Akt phos inh: -110%*; PINK1 expr mod: 3%[38.3 µM]; GRP78 ERSR act: -2%; LDHA inh: -1; Vif-APOBEC3G blk: 1%; Vif-A3F inh: -11%

How did Cn1c(=O)c(C#N)c(-c2ccc(F)cc2)c2cc(C(=O)c3cc(Cl)cc(Cl)c3O)cnc21 do in these assays?
Akt phos inh: inactive; PINK1 expr mod: 25µM*; GRP78 ERSR act: 1%; LDHA inh: 7; Vif-APOBEC3G blk: -3%; Vif-A3F inh: -3%

What do the screens show for `CC1CC2(CCCC2)Nc2ccc(F)cc21` (stereo not drawn)?
Akt phos inh: inactive; PINK1 expr mod: 10%; GRP78 ERSR act: 0%; LDHA inh: 3; Vif-APOBEC3G blk: -2%; Vif-A3F inh: 1%

What do the screens show for `C=C(C)c1ccc(C(C)(C)NC(=O)N(Cc2ccccc2)Cc2ccco2)cc1`?
Akt phos inh: inactive; PINK1 expr mod: 11µM*; GRP78 ERSR act: -6%; LDHA inh: -8; Vif-APOBEC3G blk: -4%; Vif-A3F inh: -2%

How did COc1ccc(CN2CCN(Cc3c[nH]c4ccccc34)CC2)cc1 do in these assays?
Akt phos inh: inactive; PINK1 expr mod: 0%; GRP78 ERSR act: -3%; LDHA inh: -34*; Vif-APOBEC3G blk: 2%; Vif-A3F inh: 7%
